# In PubChem BioAssay (Tox21):
# “And” between values parts separate entries of the source, which are not always exact repeats. Equal entries are not always repeated. Inconclusive results are not listed. The source holds several records for some structures; these can differ, active in one and inactive in another. The source made the active and inactive calls. Calls follow the shape of the dose curve; as a rule, active = well fitted cell-killing curve with a large enough effect in the repeat runs; inconclusive = weak or mixed curves, or effect the other way; inactive = flat fitted curve, though single readings scatter.
# Assay: qHTS RealTime-Glo MT Cell Viability Assay in HepG2 cells - 40 hour (AID 1224870); also: nearly all actives have a fitted effect of over 50% in size
# Conditions: RealTime-Glo luminescence; series mostly up to 76.8 µM; activity change, negative = cytotoxic: at the top concentration
# Description: National Center for Advancing Translational Sciences [NCATS]
# NIH Chemical Genomics Center [NCGC]
# U.S. Environmental Protection Agency [EPA]
# National Institutes of Environmental Health Sciences [NIEHS]
# National Toxicology Program [NTP]
# U.S. Food and Drug Administration [FDA]
# Measure of cell viability is critical in the cell-base assay. Analysis of cell viability is necessary for the characterization of cell responses to cytotoxic drugs and environmental stress. A RealTime-Glo MT Cell Viability Assay to monitor cell viability in real time of continues cell culture during 40 hours of compound treatment was used to screen Tox21 10K library compounds in HepG2 cells. The RealTime-Glo MT Cell Viability Assay is a nonlytic, homogeneous, bioluminescent method to measure cell viability in real time using a simple, plate-based method. The assay involves adding NanoLuc luciferase and a cell-permeant prosubstrate to cells in culture. Viable cells reduce the proprietary prosubstrate to generate a substrate for NanoLuc luciferase. This substrate diffuses from cells into the surrounding culture medium, where it is rapidly used by the NanoLuc Enzyme to produce a luminescent signal. The signal correlates with the number of viable cells, making the assay well suited for cytotoxicity studies.
# Tox21 Assay Protocol Summary:
# The mixture of HepG2 cell suspension and reagents were dispensed at 600cells/6 ul/well in 1536-well tissue culture treated black solid bottom plates using a Multidrop dispenser. After the assay plates were incubated at a 37 C/5% CO2 incubator for 5 hours, 23 nL of compounds dissolved in DMSO, positive and negative controls was transferred to the assay plate by a pintool work station. The plates were incubated at 37 C for 40 hours. The luminescence intensity were measured at 0h, 8h, 16h, 24h, 32h and 40h time points using ViewLux plate reader during compound treatment.
# % is scaled to controls: 0 for no effect and ±100 for the full control effect; potency is read from the fitted curve at half-maximal effect.
Structure (SMILES),Potency,"activity change, negative = cytotoxic"
O=c1n(CC2CO2)c(=O)n(CC2CO2)c(=O)n1CC1CO1 (stereo not given),inactive,
CCn1cc(C(=O)O)c(=O)c2cc(F)c(N3CCNC(C)C3)c(F)c21 (stereo not given),,2.31% [at 35.3 µM] (inactive)
O=C1NCC2(CCN(CCc3ccccc3)CC2)O1,,3.17% [at 35.3 µM] (inactive)
c1cnc2cc3c(cc2n1)C1CNCC3C1,,1.15% [at 35.3 µM] (inactive)
CCN(CC)C(=O)Nc1ccc(OCC(O)CNC(C)(C)C)c(C(C)=O)c1 (stereo not given),,1.89% [at 35.3 µM] (inactive)
O=C(O)c1cn(-c2ccc(F)cc2)c2cc(N3CCNCC3)c(F)cc2c1=O,inactive,
O=C(Nc1ccccc1SSc1ccccc1NC(=O)c1ccccc1)c1ccccc1,,0.583% (inactive)
COc1ccc(CCN2CCC(Nc3nc4ccccc4n3Cc3ccc(F)cc3)CC2)cc1,15.8 µM (active) and 10.7 µM (active),
O=C(Cl)c1cccc(C(=O)Cl)c1,inactive,
Cc1occc(=O)c1OC(=O)C(C)C,,-2.36% (inactive)
CC(C)C(=O)c1c(C(C)C)nn2ccccc12,,2.09% [at 35.3 µM] (inactive)
CN(C)c1ccc2nc3ccc(=[N+](C)C)cc-3sc2c1,21 µM (active) and 12.3 µM (active) and 23.9 µM (active),
Oc1ccc(Cl)cc1Cc1cc(Cl)ccc1O,49.9 µM (active),
CCCCCCCCCCCC[N+](C)(C)C,48.9 µM (active) and 49 µM (active) and 43.6 µM (active),
CCOc1ccc2c(c1)C(C)=CC(C)(C)N2,,-0.549% (inactive)
O=C(Oc1ccccc1)c1ccccc1O,inactive,
NC(Cc1ccc(Cl)cc1)C(=O)O (stereo not given),,0.881% [at 0.29 µM] (inactive)
Clc1ccc2c(c1)C(N1CCNCC1)=Nc1ccccc1O2,54.9 µM (active),
O=C(OCc1ccccc1)c1ccc(O)cc1,inactive,
Cc1scc2c1N(C(=O)CN1CCN(C)CC1)c1ccccc1NC2=O,,0.248% [at 35.3 µM] (inactive)

Structure (SMILES),Potency,"activity change, negative = cytotoxic"
OCCOCCN1CCN(C(c2ccccc2)c2ccc(Cl)cc2)CC1 (stereo not given),48.3 µM (active) and inactive,
CCN(CC)CCOc1ccc(/C(=C(\Cl)c2ccccc2)c2ccccc2)cc1,17.7 µM (active) and 23.9 µM (active),
[Cl][In]([Cl])[Cl],inactive,
O,inactive,
CCOc1ccccc1C(N)=O,inactive,
O=C1CC2(CCCC2)CC(=O)N1CCCCN1CCN(c2ncccn2)CC1,inactive,
COC(=O)/C=C/c1ccccc1,inactive,
c1ccc2cc3c(ccc4ccccc43)cc2c1,inactive,
NNCCc1ccccc1,inactive,
CCCN[C@H]1CCc2nc(N)sc2C1,inactive,
c1cc(C(c2ccc(OCC3CO3)cc2)C(c2ccc(OCC3CO3)cc2)c2ccc(OCC3CO3)cc2)ccc1OCC1CO1 (stereo not given),inactive,
c1ccc2c(c1)CCCC2C1=NCCN1 (stereo not given),,0.107% [at 35.3 µM] (inactive)
Cc1cc(C(C)(C)C)c(O)c(C(C)(C)C)c1,inactive,
C/C=C/c1ccc(OCC)c(O)c1,inactive,
CCCCCCCCCCCCCC[P+](CCCC)(CCCC)CCCC,21.8 µM (active) and 11 µM (active),
Cc1cc(OCCOCC[N+](C)(C)Cc2ccccc2)ccc1C(C)(C)CC(C)(C)C,12.2 µM (active) and 8.49 µM (active),
Cc1cccc2n[nH]nc12,inactive,
CC(=O)Nc1ccc(C(=O)CCl)cc1,inactive and 24.5 µM (active),
CC(=O)CC(C)=O,,-0.0123% (inactive)
CC(C)CCOC(=O)c1ccc(N(C)C)cc1,,-5.14% [at 35.3 µM] (inactive)
